Assay results published in PubChem BioAssay.
Active and inactive are the calls of the source.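 The calls were made as follows, unless noted: active = inhibition at or above 50% at 10 µM; inactive = inhibition below 50%.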

Tests used:
[1] = inhibitors of TNFa-induced NFkB p65 translocation, primary screen, imaging, HUVEC, MLSMR starter and 10KST1 sets (AID 438;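 active = inhibition above 20% together with a positive visual image hit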;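 also: compound added about 3h40 before a 20 min TNFalpha stimulation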;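 as to inhibition: signal is the nuclear over cytoplasmic p65 intensity ratio per well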); conditions: HUVEC TNFa-induced p65 nuclear translocation; cell count: measured here: nuclei count (cytotoxicity indicator), at 2.08 µM; inhibition: at 2 µM, stronger effect = higher value, 0% TNFa-plus-vehicle, 100% no-TNFa wells
[2] = reduction of polyQ htt aggregates in cells – imaging, exon1htt(103Q)mCFP cells, high-content imaging, primary screen (AID 483;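 active = visual image review flags a hit and inhibition of aggregation exceeds 20%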;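 also: compound exposure lasted 3 days before fixation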;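 as to nuclei count: percent of the per-plate median nuclei count of sample wells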); conditions: exon1htt(103Q)mCFP cell line, aggregate imaging, at 2 µM; inhibition of aggregation: stronger effect = higher value; nuclei count: measured here: cell count, toxicity
[3] = endothelial E-selectin expression blockers – imaging, HUVEC, immunofluorescence, MLSMR starter and 10KST1 sets, primary screen (AID 487;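 active = visually confirmed hit in the image check and inhibition above 20%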;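 as to inhibition: signal is fraction of cell area covered by stained E-selectin grains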;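 as to nuclei count: 100% = median nuclei count of all wells on the same plate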); conditions: HUVEC TNFalpha-induced E-selectin immunofluorescence imaging, at 2 µM; inhibition: stronger effect = higher value; nuclei count: measured here: cell number, toxicity
[4] = molecular target: Voltage-gated potassium channel subunit beta-2 (Rattus norvegicus) (UniProt P62483); assay: inhibitors of rat Kvbeta2 reductase activity – biochemical, NADPH fluorescence, primary screen (AID 622;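 active = fluorescence slope higher than the sample average by over 3 SD, cut at about -0.22 in these data, passing the limit was not always enough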;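 also: slope of raw intensity against log time taken from 70 to 1610 s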); conditions: recombinant KvBeta, 4-cyanobenzaldehyde reduction, at 10 µM, stronger effect = higher value
Chain of Voltage-gated potassium channel subunit beta-2 (Rattus norvegicus) (P62483 whole entry, looked up): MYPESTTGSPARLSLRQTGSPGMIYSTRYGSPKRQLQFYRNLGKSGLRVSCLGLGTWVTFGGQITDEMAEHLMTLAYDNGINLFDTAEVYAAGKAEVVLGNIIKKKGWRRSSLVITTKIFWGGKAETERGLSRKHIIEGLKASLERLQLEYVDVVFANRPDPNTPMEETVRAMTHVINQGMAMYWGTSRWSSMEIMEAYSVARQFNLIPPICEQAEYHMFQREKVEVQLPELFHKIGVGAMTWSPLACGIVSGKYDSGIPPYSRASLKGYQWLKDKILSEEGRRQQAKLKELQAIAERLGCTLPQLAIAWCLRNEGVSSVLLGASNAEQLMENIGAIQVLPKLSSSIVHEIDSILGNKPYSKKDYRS

[5] = molecular target: Voltage-gated potassium channel subunit beta-2 (Rattus norvegicus) (UniProt P62483); assay: enhancers of rat Kvbeta2 NADPH turnover – biochemical, NADPH fluorescence, primary screen (AID 623;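 active = NADPH fluorescence slope more negative than the mean of all samples by about 3 SD, 99.7% confidence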;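 also: fluorescence intensity change per second fitted from 20 to 320 s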); conditions: Recombinant KvBeta, NADPH fluorescence decrease slope, 10 min; at 10 µM; stronger effect = lower value
[6] = molecular target: Alpha-2C adrenergic receptor (Homo sapiens) (UniProt P18825); assay: compounds altering alpha2C-coupled GIRK flux – cell-based, HEK293 alpha2C/GIRK1/2, thallium flux, primary screen (AID 624;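 active = fluorescence slope after compound addition differing from the mean of all screened samples at 99.7% confidence, in either direction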;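 also: slope of fluorescence ratio to pre-addition baseline per second over 15 to 24 s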); conditions: thallium flux BTC fluorescence, at 10 µM, actives lie on both sides
Chain of Alpha-2C adrenergic receptor (Homo sapiens) (P18825 whole entry, looked up): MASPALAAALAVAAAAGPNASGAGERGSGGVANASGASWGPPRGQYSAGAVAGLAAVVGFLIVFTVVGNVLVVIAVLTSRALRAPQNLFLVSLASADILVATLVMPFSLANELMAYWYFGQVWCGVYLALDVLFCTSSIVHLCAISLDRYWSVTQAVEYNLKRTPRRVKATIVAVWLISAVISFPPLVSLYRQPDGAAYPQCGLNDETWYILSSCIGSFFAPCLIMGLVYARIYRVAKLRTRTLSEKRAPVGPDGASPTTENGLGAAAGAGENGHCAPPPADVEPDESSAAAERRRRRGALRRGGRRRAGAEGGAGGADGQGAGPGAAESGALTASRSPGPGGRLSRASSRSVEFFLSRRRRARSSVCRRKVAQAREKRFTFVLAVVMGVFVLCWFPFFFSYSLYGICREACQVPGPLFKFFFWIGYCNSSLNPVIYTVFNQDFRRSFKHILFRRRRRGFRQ

[7] = blockers of RIG-like receptor reporter activation – cell-based, Sendai virus stimulus, luciferase, 10K MLSCN set, TLR/RLR signaling modifier project, primary screen (AID 602276); conditions: HEK293 RL24 IRF3 luciferase reporter, at 10 µM, stronger effect = higher value;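 also: firefly luciferase from ISG56 promoter only with Renilla not read in this screen; 0% = Sendai virus plus DMSO and 100% = medium plus DMSO without virus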
[8] = TLR3 IRF3 reporter activation blockers – cell-based, poly I:C stimulus, luciferase, 10K MLSCN set, primary screen (AID 602277;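 active = inhibition of the reporter signal at or above 50%; inactive = inhibition below 50%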); conditions: HEK293-TLR3 RL24 IRF3 luciferase reporter, at 10 µM, stronger effect = higher value

In the case of CCOc1cc(S(=O)(=O)NCc2ccc3c(c2)OCO3)ccc1F, the cell count [1] is reported as 266, the inhibition [1] is reported as 1.8% (inactive) and the inhibition of aggregation [2] is reported as -4.1% (inactive). The nuclei count [2] was 98.6%, the inhibition [3] was -32.5% (inactive) and the nuclei count [3] was 103%. The fluorescence slope [4] was -0.407 (inactive), the NADPH fluorescence slope [5] was -3.8e-05 (inactive) and the slope [6] was 0.00471 (inactive). The inhibition [7] was 15.3% (inactive) and the inhibition [8] was 9.83% (inactive).
For CCOC(=O)c1cc2sc(C)cc2n1C(C)C(=O)OCC (centres undefined), the cell count [1] was 291, the inhibition [1] was 0.5% (inactive) and the inhibition of aggregation [2] was -7% (inactive). For the same molecule, the nuclei count [2] was 106%, the inhibition [3] was -48.6% (inactive) and the nuclei count [3] was 123%. For the same molecule, the fluorescence slope [4] was -0.607 (inactive), the NADPH fluorescence slope [5] was -3.9e-05 (inactive) and the slope [6] was 0.00348 (inactive). The inhibition [7] was 18.2% (inactive) and the inhibition [8] was 20.3% (inactive).
In the case of COC(=O)c1cc(Br)c(=O)n(-c2ccc(OC)cc2)c1, the cell count [1] is reported as 542, the inhibition [1] is reported as -0.5% (inactive) and the inhibition of aggregation [2] is reported as -13.6% (inactive). The nuclei count [2] was 108%, the inhibition [3] was 25.8% (inactive) and the nuclei count [3] was 112%. The fluorescence slope [4] was -0.503 (inactive), the NADPH fluorescence slope [5] was -3.9e-05 (inactive) and the slope [6] was 0.00452 (inactive). For the same molecule, the inhibition [7] was 12.6% (inactive) and the inhibition [8] was 23.2% (inactive).
With COc1cccc(C(=O)N2CCCC(c3nc(-c4cccs4)no3)C2)c1 (centres undefined) the cell count [1] was 446, the inhibition [1] was -25.5% (inactive) and the inhibition of aggregation [2] was 19.7% (inactive). The nuclei count [2] was 74.5%, the inhibition [3] was 22.9% (inactive) and the nuclei count [3] was 95.9%. The fluorescence slope [4] was -0.467 (inactive), the NADPH fluorescence slope [5] was -3.3e-05 (inactive) and the slope [6] was 0.00563 (inactive). For the same molecule, the inhibition [7] was 24.8% (inactive) and the inhibition [8] was -19.2% (inactive).
In the case of Cn1c(CCNC(=O)c2ccco2)nc2cc(NC(=O)C3CCCCC3)ccc21, the cell count [1] is reported as 359, the inhibition [1] is reported as 0.5% (inactive) and the inhibition of aggregation [2] is reported as 8.3% (inactive). For the same molecule, the nuclei count [2] was 91.1%, the inhibition [3] was 42.2% (inactive) and the nuclei count [3] was 88.8%. For the same molecule, the fluorescence slope [4] was -0.466 (inactive), the NADPH fluorescence slope [5] was -0.000205 (inactive) and the slope [6] was 0.00612 (inactive). For the same molecule, the inhibition [7] was 6.27% (inactive) and the inhibition [8] was 0.497% (inactive).
With CC(=O)c1ccc(-n2nnnc2SCC(=O)N2CCc3ccccc3C2)cc1 the cell count [1] was 434, the inhibition [1] was -12.9% (inactive) and the inhibition of aggregation [2] was 12.1% (inactive). The nuclei count [2] was 104%, the inhibition [3] was 0% (inactive) and the nuclei count [3] was 93.6%. The fluorescence slope [4] was -0.51 (inactive), the NADPH fluorescence slope [5] was 2.1e-05 (inactive) and the slope [6] was 0.0053 (inactive). For the same molecule, the inhibition [7] was 2.55% (inactive) and the inhibition [8] was 5.8% (inactive).
For CC(C)c1ccc(-c2nc(N3CCOCC3)[nH]c(=O)c2C#N)cc1, the cell count [1] was 321, the inhibition [1] was -8.9% (inactive) and the inhibition of aggregation [2] was -12% (inactive). The nuclei count [2] was 95.4%, the inhibition [3] was -32.8% (inactive) and the nuclei count [3] was 114%. For the same molecule, the fluorescence slope [4] was -0.405 (inactive), the NADPH fluorescence slope [5] was -2e-05 (inactive) and the slope [6] was 0.00599 (inactive). The inhibition [7] was 13.1% (inactive) and the inhibition [8] was 13.1% (inactive).
In the case of COc1cc2c(cc1OC)C(C)N(C(=O)c1cc3n(n1)C(C(F)(F)F)CC(c1ccco1)N3)CC2 (centres undefined), the cell count [1] is reported as 591, the inhibition [1] is reported as 9.6% (inactive) and the inhibition of aggregation [2] is reported as -0.8% (inactive). For the same molecule, the nuclei count [2] was 97.6%, the inhibition [3] was -22% (inactive) and the nuclei count [3] was 96.6%. The fluorescence slope [4] was -0.613 (inactive), the NADPH fluorescence slope [5] was 1.3e-05 (inactive) and the slope [6] was 0.00369 (inactive). For the same molecule, the inhibition [7] was 25.6% (inactive) and the inhibition [8] was 19.1% (inactive).
In the case of O=C1Nc2ccccc2OC1CC(=O)N1CCCC1 (centres undefined), the cell count [1] is reported as 491, the inhibition [1] is reported as -6.6% (inactive) and the inhibition of aggregation [2] is reported as 44.6% (active). The nuclei count [2] was 80.1%, the inhibition [3] was -105% (inactive) and the nuclei count [3] was 115%. For the same molecule, the fluorescence slope [4] was -0.522 (inactive), the NADPH fluorescence slope [5] was -1.3e-05 (inactive) and the slope [6] was 0.00582 (inactive). The inhibition [7] was 6.75% (inactive) and the inhibition [8] was 28.5% (inactive).
For CC1CCN(C(=O)CSc2nc3c(cnn3-c3ccccc3)c(=O)[nH]2)CC1, the cell count [1] was 472, the inhibition [1] was 2.3% (inactive) and the inhibition of aggregation [2] was -5.6% (inactive). The nuclei count [2] was 102%, the inhibition [3] was 14.9% (inactive) and the nuclei count [3] was 79.5%. The fluorescence slope [4] was -0.582 (inactive), the NADPH fluorescence slope [5] was -2.5e-05 (inactive) and the slope [6] was 0.00596 (inactive). For the same molecule, the inhibition [7] was 10.9% (inactive) and the inhibition [8] was 28.1% (inactive).
For COc1ccc(C(=O)Nc2nncs2)c(OC)c1, the cell count [1] was 746, the inhibition [1] was 7.5% (inactive) and the inhibition of aggregation [2] was -7.4% (inactive). For the same molecule, the nuclei count [2] was 27%, the inhibition [3] was -98.6% (inactive) and the nuclei count [3] was 111%. For the same molecule, the fluorescence slope [4] was -0.631 (inactive), the NADPH fluorescence slope [5] was 3.8e-06 (inactive) and the slope [6] was 0.00588 (inactive). The inhibition [7] was -22.9% (inactive) and the inhibition [8] was -48.7% (inactive).
With CCOC(=O)C1CCCN(CCCc2ccccc2)C1 (centres undefined) the cell count [1] was 361, the inhibition [1] was -17.4% (inactive) and the inhibition of aggregation [2] was -1.3% (inactive). For the same molecule, the nuclei count [2] was 118%, the inhibition [3] was -32.5% (inactive) and the nuclei count [3] was 108%. The fluorescence slope [4] was -0.438 (inactive), the NADPH fluorescence slope [5] was -2.5e-05 (inactive) and the slope [6] was 0.00567 (inactive). The inhibition [7] was 6.58% (inactive) and the inhibition [8] was 38% (inactive).
In the case of Cc1ccc(N(CC(=O)NCC2CCCO2)S(C)(=O)=O)cc1Cl (centres undefined), the cell count [1] is reported as 478, the inhibition [1] is reported as -4.5% (inactive) and the inhibition of aggregation [2] is reported as 0.2% (inactive). For the same molecule, the nuclei count [2] was 114%, the inhibition [3] was -59.9% (inactive) and the nuclei count [3] was 121%. For the same molecule, the fluorescence slope [4] was -0.292 (inactive), the NADPH fluorescence slope [5] was -1.4e-05 (inactive) and the slope [6] was 0.00598 (inactive). The inhibition [7] was 23.8% (inactive) and the inhibition [8] was 12.4% (inactive).
With CC1(C)C(=O)Nc2ccccc2N1C(=O)COC(=O)Cn1cnc2ccccc2c1=O the cell count [1] was 465, the inhibition [1] was 2.5% (inactive) and the inhibition of aggregation [2] was -1.8% (inactive). The nuclei count [2] was 107%, the inhibition [3] was -67.7% (inactive) and the nuclei count [3] was 116%. The fluorescence slope [4] was -0.364 (inactive), the NADPH fluorescence slope [5] was -1.3e-05 (inactive) and the slope [6] was 0.00422 (inactive). For the same molecule, the inhibition [7] was 7.38% (inactive) and the inhibition [8] was 20.1% (inactive).
